# Test results: the supplement of paper PMC4466140
# Key:
# Assay in all cases: SPOT peptide array binding signal intensity (averaged, normalized) (arbitrary units (background-subtracted, floor 0; scale differs between SH3 domains)); higher = stronger binding of the SH3 domain to the peptide
# AgAbp1 = target: AgAbp1
# Procedure, shortened: (§1)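 Binding signal is given in arbitrary units that differ between domains and is the normalized, background-subtracted spot intensity averaged across replicates. Each GST-SH3 fusion from one of four yeast species was made in E. coli BL21(DE3), purified on glutathione Sepharose and incubated at 10 μg/ml overnight at 4°C on cellulose-bound synthetic 15-mer peptides in which cysteines were replaced by serines. Detection used anti-GST antibody, an HRP anti-mouse secondary and luminol, followed by imaging and Genespotter quantification.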
# AgBbc1 = target: AgBbc1
# Procedure, shortened: as §1
# AgBem1-D1 = target: AgBem1-D1
# Procedure, shortened: as §1
# AgBzz1-D1 = target: AgBzz1-D1
# Procedure, shortened: as §1
# AgBzz1-D2 = target: AgBzz1-D2
# Procedure, shortened: as §1
# AgCyk3 = target: AgCyk3
# Procedure, shortened: as §1
# AgFus1 = target: AgFus1
# Procedure, shortened: as §1
# AgHof1 = target: AgHof1
# Procedure, shortened: as §1
# AgHse1 = target: AgHse1
# Procedure, shortened: as §1
# AgLsb1 = target: AgLsb1
# Procedure, shortened: as §1
# AgLsb4 = target: AgLsb4
# Procedure, shortened: as §1
# AgMyo5 = target: AgMyo5
# Procedure, shortened: as §1
# AgNbp2 = target: AgNbp2
# Procedure, shortened: as §1
# AgRvs167 = target: AgRvs167
# Procedure, shortened: as §1
# AgSho1 = target: AgSho1
# Procedure, shortened: as §1
# AgSla1-D1-D2 = target: AgSla1-D1-D2
# Procedure, shortened: as §1
# AgSla1-D3 = target: AgSla1-D3
# Procedure, shortened: as §1
# CaAbp1-D1 = target: CaAbp1-D1
# Procedure, shortened: as §1
# CaAbp1-D2 = target: CaAbp1-D2
# Procedure, shortened: as §1
# CaBbc1 = target: CaBbc1
# Procedure, shortened: as §1
# CaBem1-D1 = target: CaBem1-D1
# Procedure, shortened: as §1
# CaBzz1-D1 = target: CaBzz1-D1
# Procedure, shortened: as §1
# CaBzz1-D2 = target: CaBzz1-D2
# Procedure, shortened: as §1
# CaCyk3 = target: CaCyk3
# Procedure, shortened: as §1
# CaFus1 = target: CaFus1
# Procedure, shortened: as §1
# CaHof1 = target: CaHof1
# Procedure, shortened: as §1
# CaHse1 = target: CaHse1
# Procedure, shortened: as §1
# CaLsb1 = target: CaLsb1
# Procedure, shortened: as §1
# CaLsb4 = target: CaLsb4
# Procedure, shortened: as §1
# CaMyo5 = target: CaMyo5
# Procedure, shortened: as §1
# CaNbp2 = target: CaNbp2
# Procedure, shortened: as §1
# CaRvs167 = target: CaRvs167
# Procedure, shortened: as §1
# CaRvs167-3 = target: CaRvs167-3
# Procedure, shortened: as §1
# CaSho1 = target: CaSho1
# Procedure, shortened: as §1
# CaSla1-D1-D2 = target: CaSla1-D1-D2
# Procedure, shortened: as §1
# CaSla1-D3 = target: CaSla1-D3
# Procedure, shortened: as §1
# ScAbp1 = target: ScAbp1
# Procedure, shortened: as §1
# ScBbc1 = target: ScBbc1
# Procedure, shortened: as §1
# ScBem1-D1 = target: ScBem1-D1
# Procedure, shortened: as §1
# ScBzz1-D1 = target: ScBzz1-D1
# Procedure, shortened: as §1
# ScBzz1-D2 = target: ScBzz1-D2
# Procedure, shortened: as §1
# ScCyk3 = target: ScCyk3
# Procedure, shortened: as §1
# ScFus1 = target: ScFus1
# Procedure, shortened: as §1
# ScHof1 = target: ScHof1
# Procedure, shortened: as §1
# ScHse1 = target: ScHse1
# Procedure, shortened: as §1
# ScLsb1 = target: ScLsb1
# Procedure, shortened: as §1
# ScLsb2 = target: ScLsb2
# Procedure, shortened: as §1
# ScLsb3 = target: ScLsb3
# Procedure, shortened: as §1
# ScLsb4 = target: ScLsb4
# Procedure, shortened: as §1
# ScMyo3 = target: ScMyo3
# Procedure, shortened: as §1
# ScMyo5 = target: ScMyo5
# Procedure, shortened: as §1
# ScNbp2 = target: ScNbp2
# Procedure, shortened: as §1
# ScPex13 = target: ScPex13
# Procedure, shortened: as §1
# ScRvs167 = target: ScRvs167
# Procedure, shortened: as §1
# ScSho1 = target: ScSho1
# Procedure, shortened: as §1
# ScSla1-D1-D2 = target: ScSla1-D1-D2
# Procedure, shortened: as §1
# ScSla1-D3 = target: ScSla1-D3
# Procedure, shortened: as §1
# SpAbp1-D1 = target: SpAbp1-D1
# Procedure, shortened: as §1
# SpBbc1 = target: SpBbc1
# Procedure, shortened: as §1
# SpBzz1-D1 = target: SpBzz1-D1
# Procedure, shortened: as §1
binder,measurement,setting,value
VATSTSPKLPPRGKQ,SPOT peptide array binding signal intensity,AgAbp1,3
same,SPOT peptide array binding signal intensity,AgBbc1,548
same,SPOT peptide array binding signal intensity,AgBem1-D1,8.5
same,SPOT peptide array binding signal intensity,AgBzz1-D1,84
same,SPOT peptide array binding signal intensity,AgBzz1-D2,100
same,SPOT peptide array binding signal intensity,AgCyk3,≤ 0
same,SPOT peptide array binding signal intensity,AgFus1,5
same,SPOT peptide array binding signal intensity,AgHof1,9.5
same,SPOT peptide array binding signal intensity,AgHse1,24
same,SPOT peptide array binding signal intensity,AgLsb1,290
same,SPOT peptide array binding signal intensity,AgLsb4,4510
same,SPOT peptide array binding signal intensity,AgMyo5,≤ 0
same,SPOT peptide array binding signal intensity,AgNbp2,4
same,SPOT peptide array binding signal intensity,AgRvs167,745
same,SPOT peptide array binding signal intensity,AgSho1,18
same,SPOT peptide array binding signal intensity,AgSla1-D1-D2,3.5
same,SPOT peptide array binding signal intensity,AgSla1-D3,1.5
same,SPOT peptide array binding signal intensity,CaAbp1-D1,87
same,SPOT peptide array binding signal intensity,CaAbp1-D2,79.5
same,SPOT peptide array binding signal intensity,CaBbc1,521
same,SPOT peptide array binding signal intensity,CaBem1-D1,19.5
same,SPOT peptide array binding signal intensity,CaBzz1-D1,93
same,SPOT peptide array binding signal intensity,CaBzz1-D2,96.5
same,SPOT peptide array binding signal intensity,CaCyk3,≤ 0
same,SPOT peptide array binding signal intensity,CaFus1,80
same,SPOT peptide array binding signal intensity,CaHof1,0.5
same,SPOT peptide array binding signal intensity,CaHse1,37
same,SPOT peptide array binding signal intensity,CaLsb1,1
same,SPOT peptide array binding signal intensity,CaLsb4,3500
same,SPOT peptide array binding signal intensity,CaMyo5,4.75
same,SPOT peptide array binding signal intensity,CaNbp2,2
same,SPOT peptide array binding signal intensity,CaRvs167,1970
same,SPOT peptide array binding signal intensity,CaRvs167-3,≤ 0
same,SPOT peptide array binding signal intensity,CaSho1,13
same,SPOT peptide array binding signal intensity,CaSla1-D1-D2,32
same,SPOT peptide array binding signal intensity,CaSla1-D3,≤ 0
same,SPOT peptide array binding signal intensity,ScAbp1,21.5
same,SPOT peptide array binding signal intensity,ScBbc1,18.8
same,SPOT peptide array binding signal intensity,ScBem1-D1,≤ 0
same,SPOT peptide array binding signal intensity,ScBzz1-D1,61.5
same,SPOT peptide array binding signal intensity,ScBzz1-D2,17.5
same,SPOT peptide array binding signal intensity,ScCyk3,≤ 0
same,SPOT peptide array binding signal intensity,ScFus1,2.5
same,SPOT peptide array binding signal intensity,ScHof1,3.25
same,SPOT peptide array binding signal intensity,ScHse1,3
same,SPOT peptide array binding signal intensity,ScLsb1,268
same,SPOT peptide array binding signal intensity,ScLsb2,31
same,SPOT peptide array binding signal intensity,ScLsb3,6600
same,SPOT peptide array binding signal intensity,ScLsb4,3830
same,SPOT peptide array binding signal intensity,ScMyo3,≤ 0
same,SPOT peptide array binding signal intensity,ScMyo5,3.25
same,SPOT peptide array binding signal intensity,ScNbp2,5
same,SPOT peptide array binding signal intensity,ScPex13,882
same,SPOT peptide array binding signal intensity,ScRvs167,2350
same,SPOT peptide array binding signal intensity,ScSho1,40.5
same,SPOT peptide array binding signal intensity,ScSla1-D1-D2,17
same,SPOT peptide array binding signal intensity,ScSla1-D3,≤ 0
same,SPOT peptide array binding signal intensity,SpAbp1-D1,97
same,SPOT peptide array binding signal intensity,SpBbc1,0.25
same,SPOT peptide array binding signal intensity,SpBzz1-D1,286
